Bioassay records (PubChem)
GDH-TPI counter-1: GDH-TPI coupled enzyme inhibition counter-screen; GDH-TPI coupled enzyme counterscreen, NADH absorbance; inhibition, % at 4.8 µM; 1.2% of 360,000 active; AID 588335; in the data active = inhibition above about 30%;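 note: 0% = DMSO wells and 100% = wells lacking the enzyme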
Mtb UGM inh: Mtb UDP-galactopyranose mutase inhibition | 0.06% of 320,000 active | AID 504406 | purified UGM, fluorescence polarization probe displacement | inhibition, % at 10 µM; in the data active = inhibition above about 10%, passing the limit was not always enough; inconclusive = no clear call, values can overlap the other calls
Target sequence (P9WIQ1 whole entry, looked up): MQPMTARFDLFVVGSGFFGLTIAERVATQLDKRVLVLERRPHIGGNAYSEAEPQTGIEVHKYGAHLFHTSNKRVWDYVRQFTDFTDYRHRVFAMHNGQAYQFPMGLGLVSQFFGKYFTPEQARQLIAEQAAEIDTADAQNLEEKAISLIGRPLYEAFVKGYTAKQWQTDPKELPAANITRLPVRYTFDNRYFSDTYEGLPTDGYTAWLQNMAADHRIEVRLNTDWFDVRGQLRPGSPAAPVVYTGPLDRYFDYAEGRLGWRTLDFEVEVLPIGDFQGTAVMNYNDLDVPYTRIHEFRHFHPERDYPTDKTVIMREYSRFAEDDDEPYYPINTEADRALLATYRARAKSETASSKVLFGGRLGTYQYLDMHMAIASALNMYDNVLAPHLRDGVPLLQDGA
PriA SSB inh: inhibitors of Klebsiella pneumoniae PriA binding to SSB C-terminal tail; AlphaScreen SSBct-PriA binding, biotinylated peptide; 0.6% of 430,000 active; inhibition, % at 33 µM; in the data active = inhibition mostly above about 37%, no sharp cut-off; inactive = mostly below about 20%;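 note: plate controls were negative control peptide for no effect and reference peptide for full effect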
FBA Mtb inh: inhibits M. tuberculosis FBA enzyme; 2.3% of 360,000 active; purified M. tuberculosis FBA, fluorescence read-out; AID 588726; inhibition, % at 1 µM;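 note: 0% = vehicle and 100% = reference inhibitor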
Target sequence (P9WQA3 whole entry, looked up): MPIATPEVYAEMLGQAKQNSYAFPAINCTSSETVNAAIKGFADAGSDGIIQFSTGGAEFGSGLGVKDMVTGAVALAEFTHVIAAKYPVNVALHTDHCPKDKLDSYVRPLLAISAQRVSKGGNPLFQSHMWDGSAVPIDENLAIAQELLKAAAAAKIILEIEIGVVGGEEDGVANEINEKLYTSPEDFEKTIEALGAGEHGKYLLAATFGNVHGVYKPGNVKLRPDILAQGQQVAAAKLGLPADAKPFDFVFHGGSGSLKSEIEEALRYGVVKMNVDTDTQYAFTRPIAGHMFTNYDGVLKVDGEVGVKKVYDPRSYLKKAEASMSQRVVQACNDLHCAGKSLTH
Mtb bLac sens: beta-lactam sensitization of Mtb H37Rv; AID 434955; M. tuberculosis H37Rv growth with meropenem, percent inhibition; 0.27% of 330,000 active; inhibition, % at 25 µM; call rule not given here;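 note: growth measured after seven days incubation then overnight dye step; 0% = bacteria only wells and 100% = bacteria with antibiotic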
Rv3671c inh: inhibits the M. tuberculosis serine protease Rv3671c | P9WHR9 | inhibition, % at 5.96 µM | AID 2606 | 0.048% of 320,000 active; in the data active = inhibition above about 38%;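 note: extracellular domain of Rv3671c used as enzyme; 0% = enzyme with DMSO and 100% = no enzyme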
Mtb FBA inh conf: confirmation of M. tuberculosis fructose-bisphosphate aldolase inhibitors | inhibition, % at 1 µM | 78% of 5,600 active | AID 651616 | purified M. tuberculosis FBA, fluorescence read-out | shares compounds with FBA Mtb inh;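 note: 0% = vehicle wells and 100% = reference inhibitor wells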
GDH-TPI counter-2: counter-screen for M. tuberculosis FBA inhibitors: GDH-TPI coupled enzyme inhibition; inhibition, % at 1 µM; shares compounds with FBA Mtb inh; GDH-TPI coupled enzyme counterscreen, fluorescence; 81% of 5,600 active; in the data active = inhibition above about 10%
GDH-TPI dose: GDH-TPI dose response counter-screen for Mtb FBA; AID 652145; shares compounds with FBA Mtb inh; 79% of 170 active; GDH-TPI coupled enzyme assay, fluorescence, artifact counterscreen; IC50, µM; call rule not given here
Starred values were filed as active, the others as inactive; ? = inconclusive; nt = no result given; + = active, no number. The list is not random: actives were taken first. Their share in the collection is about 3.2%. Cut-off read from the data, not from the text of the source, unless noted: active = inhibition above about 27%; inactive = the rest.

SMILES	GDH-TPI counter-1	Mtb UGM inh	PriA SSB inh	FBA Mtb inh	Mtb bLac sens	Rv3671c inh	Mtb FBA inh conf	GDH-TPI counter-2	others
O=S1(=O)N=C(NN=Cc2ccco2)c2ccccc21	nt	nt	-7.6	nt	nt	nt	nt	nt
COc1cc(C=NNC(=S)NC2CC3CC2C2C=CCC32)ccc1O (stereo not drawn)	nt	nt	-6.2	nt	nt	nt	nt	nt
CCN(CC)C(=O)c1cc2c(=O)n3cccc(C)c3nc2s1	12.1	1.2	8.4	69.0*	2.2	3.8	147.7*	142.8*
Cc1c(OC(C)C(=O)NCC(O)c2ccccc2)ccc2c3c(c(=O)oc12)CCC3 (stereo not drawn)	17.0	2.5	-4.6	28.8*	3.1	-9.5	+	+
O=C(Cc1cc(=O)oc2cc(O)ccc12)N[C@@H](Cc1c[nH]c2ccccc12)C(=O)O	17.6	-0.5	3.5	37.1*	-1.9	12.0	+	160.9*
N#Cc1cccnc1N1CCC(CNC(=O)c2cc(-c3ccco3)on2)CC1	nt	nt	-2.0	nt	nt	nt	nt	nt
CC(=O)/C=C(\C)Nc1ccc(-c2cnc(-c3ccccc3)o2)cc1	19.0	4.1	nt	90.2*	74.9	-0.4	91.1*	76.3*
Oc1cccc(C=NNc2cc(N3CCOCC3)nc(N3CCOCC3)n2)c1	nt	nt	-4.4	nt	nt	nt	nt	nt
CCCN1CCN(C(c2cc3cc4c(cc3[nH]c2=O)OCO4)c2nnnn2C(C)(C)C)CC1 (stereo not drawn)	12.2	2.4	-5.2	65.6*	-7.0	-4.3	57.6*	-3.0
COC(=O)c1c(C(=O)OC)n(CCCN)c2ccc(C)cc12	1.2	-1.0	0.7	98.4*	-1.2	-2.1	99.7*	63.1*
Cc1nnc(C)n1N1C(=O)c2cccc3cccc(c23)C1=O	23.7	-1.2	-5.5	62.1*	-4.9	9.7	16.7	10.5*
O=C(CN1C(=O)/C(=C\c2cccs2)SC1=S)Nc1ccc(O)c(C(=O)O)c1	nt	nt	11.0	nt	nt	nt	nt	nt
O=S(=O)(Nc1ccc(-c2cn3cccnc3n2)cc1)c1ccccc1	15.8	1.0	-8.2	64.2*	1.4	-5.5	9.8	-6.6
C=CCn1c2ccccc2c(=O)c2cc(C#CC3(O)CCCCC3)ccc21	0.9	-0.4	-29.5	64.6*	-4.1	-25.0	133.8*	108.3*
CCN(C(=O)c1cc(Cl)ccc1OC)c1ccccc1C	4.2	-0.2	-1.9	-2.1	0.0	-1.1	nt	nt
CSc1nc2ccc(NC(=O)c3ccccc3SC)cc2s1	nt	nt	3.0	nt	nt	nt	nt	nt
O=C(CC1SC(=NN=C/C=C/c2ccccc2)NC1=O)Nc1ccc(C(=O)O)cc1 (stereo not drawn)	nt	nt	-0.4	nt	nt	nt	nt	nt
Oc1ccc(-c2nc3ccccn3c2NCc2ccco2)cc1	11.9	2.6	11.8	51.7*	18.0	12.3	69.9*	54.6*
COc1ccc(SCC(=O)Nc2nc(-c3ccccc3)c(C(=O)c3ccccc3)s2)cc1	nt	nt	14.0	nt	nt	nt	nt	nt
O=C1/C(=C\Nc2cccc(C(F)(F)F)c2)S(=O)(=O)N(Cc2ccc(Cl)cc2)c2ccccc21	nt	nt	-17.0	nt	nt	nt	nt	nt
O=C(Nc1nc(-c2ccccn2)cs1)c1cccc(C(=O)Nc2nc(-c3ccccn3)cs2)n1	nt	nt	2.0	nt	nt	nt	nt	nt
Cc1nc2cc(-c3ccccc3)[nH]n2c(=O)c1C	5.7	-0.8	-14.1	33.4*	-9.8	-0.2	95.0*	62.3*
O=C(Nc1ccc2oc(-c3cccnc3)nc2c1)c1cccnc1	-2.1	2.4	-17.5	5.8	6.1	6.2	nt	nt
Cc1ccc(NS(=O)(=O)c2ccc(Br)cc2)nc1	-3.1	-1.0	-5.2	28.4*	1.4	-3.0	+	+
CC(=O)Nc1ccc2ccccc2c1	8.8	3.5	-1.6	-1.0	76.7	-5.1	nt	nt
SMILES	GDH-TPI counter-1	Mtb UGM inh	PriA SSB inh	FBA Mtb inh	Mtb bLac sens	Rv3671c inh	Mtb FBA inh conf	GDH-TPI counter-2	others
OCCCNc1ncnc2sc(-c3ccccc3)cc12	23.0	7.7	-16.8	29.8*	-6.3	8.8	54.8*	44.9*
COCCNC(=S)NN=C(C)c1cccc(OC)c1	nt	nt	-3.7	nt	nt	nt	nt	nt
CC(C)(C)OC(=O)Cn1cc(S(=O)(=O)N2CCCCC2)ccc1=O	nt	nt	0.0	nt	nt	nt	nt	nt
CC1(C)C=Cc2cc3ccc(=O)oc3cc2O1	4.9	2.6	-1.4	48.2*	-7.2	0.9	25.2	7.7	GDH-TPI dose=5.66*
CN1CC=C2C(C#N)=C(N)C(C#N)(C#N)C(Cc3ccccc3)C2C1 (stereo not drawn)	14.5	-5.0	6.5	32.4*	45.1	5.7	164.4*	151.3*
CCc1c(C)c2ccc(OCC(N)=O)cc2oc1=O	0.0	3.1	-4.5	87.5*	0.7	-0.8	17.8	6.0
CN(C)c1nccnc1OC1CCCN(C(=O)Cc2ccsc2)C1 (stereo not drawn)	nt	nt	-17.0	nt	nt	nt	nt	nt
O=C(Nc1ccc2oc(-c3cccc4ccccc34)nc2c1)c1ncn[nH]1	36.5*	2.9	-3.6	66.4*	4.0	-64.2	35.9*	29.1*
CCOc1ccc(-n2nc3ccc(N)cc3n2)cc1	15.7	1.1	2.8	73.8*	24.7	nt	14.4	0.9	GDH-TPI dose=1.09*
O=C(C[C@@H]1C/C=C/CCC(=O)OC[C@@H]2CCCN2C1=O)N[C@@H](CO)Cc1ccccc1	nt	nt	7.9	nt	nt	nt	nt	nt
O=c1[nH]cnc2nn(-c3ccccc3)nc12	18.7	0.4	-14.7	98.7*	4.7	-3.2	8.6	6.4
Cc1cc(C)nc(NN=CC2=C(N3CCOCC3)/C(=C/c3ccccc3)CC2)n1	nt	nt	8.4	nt	nt	nt	nt	nt
Cc1oncc1C(=O)N1CCSC(c2ccccc2Cl)CC1 (stereo not drawn)	nt	nt	-15.0	nt	nt	nt	nt	nt
COc1cccc(C(=O)N2CCN(c3oc(/C=C/c4cccs4)nc3C#N)CC2)c1	nt	nt	22.0	nt	nt	nt	nt	nt
O=C(Nc1ccc(C23CC4CC(CC(C4)C2)C3)cc1)C(F)(F)F	nt	nt	-8.0	nt	nt	nt	nt	nt
Cn1cccc1C=NNC(=O)c1cc(-c2cccs2)nc2ccccc12	nt	nt	56.4	nt	nt	nt	nt	nt
Cc1cc(OCC(=O)NCCN2CCOCC2)c2c(C)c(C)c(=O)oc2c1	9.6	-4.6	-7.6	52.2*	10.2	0.7	-6.1	-6.3
c1ccc2c(c1)OCCc1c-2[nH]c2ccccc12	-4.0	-1.0	7.2	46.6*	6.4	2.8	74.8*	54.8*
O=C(Nc1ncn[nH]1)c1ccccc1O	1.2	1.2	-4.3	55.7*	0.1	3.4	+	+
O=C(Nc1nnc(N=Cc2cccs2)s1)c1ccc(Cl)cc1Cl	nt	nt	-3.0	nt	nt	nt	nt	nt
